Usually inhibition stands for the change of the read-out against control, counted positive when it falls.

Each structure is given as a SMILES string. Activity calls are given as the source filed them.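 How the source made its calls, unless noted: active means fluorescence slope higher than the sample average by over 3 SD (cut at about -0.22 in these data, passing the limit was not always enough); inactive means the rest.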

The source of these data is PubChem BioAssay.

A short description of test [1]: inhibitors of TNFa-induced NFkB p65 translocation, primary screen, imaging, HUVEC, MLSMR starter and 10KST1 sets (AID 438;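 active means inhibition above 20% together with a positive visual image hit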;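 further: compound added about 3h40 before a 20 min TNFalpha stimulation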;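 on inhibition: signal is the nuclear over cytoplasmic p65 intensity ratio per well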). Particulars: HUVEC TNFa-induced p65 nuclear translocation; cell count: measured here: nuclei count (cytotoxicity indicator), at 2.08 µM; inhibition: at 2 µM, stronger effect = higher value, 0% TNFa-plus-vehicle, 100% no-TNFa wells.
Test [2] is described as follows: reduction of polyQ htt aggregates in cells – imaging, exon1htt(103Q)mCFP cells, high-content imaging, primary screen (AID 483;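 active means visual image review flags a hit and inhibition of aggregation exceeds 20%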;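 further: compound exposure lasted 3 days before fixation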;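 on nuclei count: percent of the per-plate median nuclei count of sample wells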). Particulars: exon1htt(103Q)mCFP cell line, aggregate imaging, at 2 µM; inhibition of aggregation: stronger effect = higher value; nuclei count: measured here: cell count, toxicity.
Test [3] in a line: endothelial E-selectin expression blockers – imaging, HUVEC, immunofluorescence, MLSMR starter and 10KST1 sets, primary screen (AID 487;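 active means visually confirmed hit in the image check and inhibition above 20%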;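 on inhibition: signal is fraction of cell area covered by stained E-selectin grains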;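 on nuclei count: 100% = median nuclei count of all wells on the same plate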). Conditions: HUVEC TNFalpha-induced E-selectin immunofluorescence imaging, at 2 µM; inhibition: stronger effect = higher value; nuclei count: measured here: cell number, toxicity.
Test [4] addresses Voltage-gated potassium channel subunit beta-2 (Rattus norvegicus) (UniProt P62483). Put plainly: inhibitors of rat Kvbeta2 reductase activity – biochemical, NADPH fluorescence, primary screen (AID 622).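 Further: slope of raw intensity against log time taken from 70 to 1610 s.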 Particulars: recombinant KvBeta, 4-cyanobenzaldehyde reduction, at 10 µM, stronger effect = higher value.
Test [5] has the same target. Put plainly: enhancers of rat Kvbeta2 NADPH turnover – biochemical, NADPH fluorescence, primary screen (AID 623;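 active means NADPH fluorescence slope more negative than the mean of all samples by about 3 SD, 99.7% confidence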;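 further: fluorescence intensity change per second fitted from 20 to 320 s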). Particulars: Recombinant KvBeta, NADPH fluorescence decrease slope, 10 min; at 10 µM; stronger effect = lower value.
Test [6] has as its target Alpha-2C adrenergic receptor (Homo sapiens) (UniProt P18825). Put plainly: compounds altering alpha2C-coupled GIRK flux – cell-based, HEK293 alpha2C/GIRK1/2, thallium flux, primary screen (AID 624;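 active means fluorescence slope after compound addition differing from the mean of all screened samples at 99.7% confidence, in either direction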;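 further: slope of fluorescence ratio to pre-addition baseline per second over 15 to 24 s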). Conditions: thallium flux BTC fluorescence, at 10 µM, actives lie on both sides.
Test [7] can be described thus: blockers of RIG-like receptor reporter activation – cell-based, Sendai virus stimulus, luciferase, 10K MLSCN set, TLR/RLR signaling modifier project, primary screen (AID 602276;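 active means inhibition at or above 50% at 10 µM; inactive means inhibition below 50%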;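 further: firefly luciferase from ISG56 promoter only with Renilla not read in this screen; 0% = Sendai virus plus DMSO and 100% = medium plus DMSO without virus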). Conditions: HEK293 RL24 IRF3 luciferase reporter, at 10 µM, stronger effect = higher value.
A short description of test [8]: TLR3 IRF3 reporter activation blockers – cell-based, poly I:C stimulus, luciferase, 10K MLSCN set, primary screen (AID 602277;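 active means inhibition of the reporter signal at or above 50%; inactive means inhibition below 50%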). Conditions: HEK293-TLR3 RL24 IRF3 luciferase reporter, at 10 µM, stronger effect = higher value.

Sequence of Alpha-2C adrenergic receptor (Homo sapiens) (P18825 whole entry, looked up): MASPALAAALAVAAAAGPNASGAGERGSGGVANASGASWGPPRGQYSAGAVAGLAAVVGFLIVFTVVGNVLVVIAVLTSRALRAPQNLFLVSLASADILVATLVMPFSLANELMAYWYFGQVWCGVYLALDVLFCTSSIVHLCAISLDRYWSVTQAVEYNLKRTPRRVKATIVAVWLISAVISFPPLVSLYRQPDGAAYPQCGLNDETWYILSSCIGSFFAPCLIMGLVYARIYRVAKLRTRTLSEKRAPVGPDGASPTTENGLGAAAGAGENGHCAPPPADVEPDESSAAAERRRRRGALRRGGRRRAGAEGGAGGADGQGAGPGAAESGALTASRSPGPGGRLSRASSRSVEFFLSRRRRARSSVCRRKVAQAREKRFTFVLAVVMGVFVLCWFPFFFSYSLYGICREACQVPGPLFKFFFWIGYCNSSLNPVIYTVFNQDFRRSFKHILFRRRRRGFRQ
Sequence of Voltage-gated potassium channel subunit beta-2 (Rattus norvegicus) (P62483 whole entry, looked up): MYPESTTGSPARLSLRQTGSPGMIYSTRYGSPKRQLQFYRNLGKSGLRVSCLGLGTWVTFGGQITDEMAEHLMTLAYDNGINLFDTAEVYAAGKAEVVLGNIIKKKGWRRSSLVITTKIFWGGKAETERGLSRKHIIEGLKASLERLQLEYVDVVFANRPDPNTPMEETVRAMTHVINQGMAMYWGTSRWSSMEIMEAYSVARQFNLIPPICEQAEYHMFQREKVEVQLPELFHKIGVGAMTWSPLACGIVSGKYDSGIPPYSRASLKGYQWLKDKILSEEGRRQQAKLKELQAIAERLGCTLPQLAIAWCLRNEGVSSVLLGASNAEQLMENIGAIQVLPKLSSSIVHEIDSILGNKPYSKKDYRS

Regarding `CCC(C)(NC(=O)CNC(C)=O)C(=O)NC1CCCCC1` (centres undefined), the cell count in test [1] came out at 610. Moreover, the inhibition is -15.7% (inactive) in test [1], -24.9% (inactive) in test [3], -6.71% (inactive) in test [7] and -2.23% (inactive) in test [8]. Besides, the inhibition of aggregation in test [2] is -1.1% (inactive). For the same compound, the nuclei count in test [2] came to 122%; in test [3], 116%. Moreover, the fluorescence slope in test [4] was -0.472 (inactive). The NADPH fluorescence slope in test [5] was -0.000295 (inactive). The slope in test [6] was 0.00509 (inactive).
On to `COc1ccc(Nc2ncc3c(n2)CC(c2ccc(OC)cc2)CC3=O)cc1` (centres undefined), for which the cell count in test [1] was determined as 649. Besides, the inhibition in test [1] was 6.3% (inactive); in test [3] it was -5.5% (inactive); in test [7] it was 5.21% (inactive); in test [8], -19.5% (inactive). Moreover, the inhibition of aggregation in test [2] was -7.5% (inactive). The nuclei count stood at 101% in test [2] and 97% in test [3]. For the same compound, the fluorescence slope in test [4] was -0.298 (inactive). Moreover, the NADPH fluorescence slope in test [5] is -3.8e-05 (inactive). Also, in test [6], the slope was 0.0047 (inactive).
Take `COc1ccc(-c2cc3n(n2)CCc2nc4ccccc4n2-3)cc1`: the cell count in test [1] turned out to be 415. The inhibition in test [1] is -32.3% (inactive); in test [3], 37% (inactive); in test [7] it was 12.2% (inactive); in test [8], -17.1% (inactive). Besides, the inhibition of aggregation in test [2] was 30.7% (inactive). In addition, the nuclei count stood at 123% in test [2] and 127% in test [3]. The fluorescence slope in test [4] is -0.433 (inactive). In addition, the NADPH fluorescence slope in test [5] was -1.6e-05 (inactive). Further, in test [6], the slope was 0.00599 (inactive).
As for `Cn1c(SCCN2CCCCC2)nnc1-c1ccccc1Br`, the cell count in test [1] stood at 493. For the same compound, the inhibition in test [1] was 4.4% (inactive); in test [3] it was -13.3% (inactive); in test [7], 13.4% (inactive); in test [8] it was 13.7% (inactive). In addition, the inhibition of aggregation in test [2] was 1.1% (inactive). The nuclei count in test [2] is 70.5%; in test [3], 98.3%. Moreover, the fluorescence slope in test [4] is -0.509 (inactive). The NADPH fluorescence slope in test [5] is -3.5e-05 (inactive). The slope in test [6] is 0.00556 (inactive).
Regarding `O=C(CSc1nnc(-c2ccncc2)o1)Oc1ccccc1`, the cell count in test [1] is 662. Further, the inhibition was -2.6% (inactive) in test [1], -84.7% (inactive) in test [3], 16.3% (inactive) in test [7] and 13.7% (inactive) in test [8]. Further, in test [2], the inhibition of aggregation was -12.9% (inactive). The nuclei count in test [2] and in test [3] was 109% each time. In test [4], the fluorescence slope was -0.39 (inactive). Also, the NADPH fluorescence slope in test [5] was -5.2e-05 (inactive). Further, the slope in test [6] was 0.00449 (inactive).
In the case of `CNC(=O)c1nnn(Cc2ccccc2)c1NC(C)=O`, in test [1], the cell count was 539. Further, the inhibition in test [1] is -14.7% (inactive); in test [3], -73.3% (inactive); in test [7], -13% (inactive); in test [8], -3.44% (inactive). Further, the inhibition of aggregation in test [2] was -9.5% (inactive). For the same compound, the nuclei count in test [2] was 102%; in test [3], 92.3%. The fluorescence slope in test [4] is -0.601 (inactive). In addition, the NADPH fluorescence slope in test [5] was 4e-05 (inactive). Besides, in test [6], the slope was 0.00612 (inactive).
For the compound `CC(C)Nc1ncnc2c1cnn2-c1ccccc1`, the cell count in test [1] is 681. Besides, the inhibition is -6.7% (inactive) in test [1], -1.2% (inactive) in test [3], -54.7% (inactive) in test [7] and -180% (inactive) in test [8]. Besides, in test [2], the inhibition of aggregation is -56.3% (inactive). The figures for the nuclei count in test [2] and in test [3] were 3.7% and 114%, respectively. The fluorescence slope in test [4] is -0.589 (inactive). The NADPH fluorescence slope in test [5] is -2e-05 (inactive). For the same compound, the slope in test [6] is 0.00563 (inactive).
With `CCOC(=O)N1CCC(NC(=O)CS(=O)(=O)Cc2nc(-c3ccccc3C)oc2C)CC1`, the cell count in test [1] was 699. In addition, the inhibition in test [1] was -7.5% (inactive); in test [3], -66.8% (inactive); in test [7] it was 9.06% (inactive); in test [8] it was -5.43% (inactive). Also, the inhibition of aggregation in test [2] was 2.1% (inactive). In addition, the figures for the nuclei count in test [2] and in test [3] were 96.6% and 119%, respectively. Further, in test [4], the fluorescence slope was -0.513 (inactive). For the same compound, the NADPH fluorescence slope in test [5] is -2.7e-05 (inactive). Besides, in test [6], the slope is 0.00671 (inactive).
With `CCc1nnc(NC(=O)c2cc3ccccc3oc2=O)s1`, the cell count in test [1] is 597. In addition, the inhibition in test [1] is -9.6% (inactive); in test [3], -67.3% (inactive); in test [7] it was -9.54% (inactive); in test [8], -77.5% (inactive). The inhibition of aggregation in test [2] is 15.7% (inactive). In addition, the nuclei count in test [2] was determined as 96.9%; in test [3] it was 96.3%. Besides, the fluorescence slope in test [4] was -0.57 (inactive). Besides, in test [5], the NADPH fluorescence slope was -2e-05 (inactive). Also, the slope in test [6] is 0.00433 (inactive).
For `CCOc1ccc(OCc2cccc(C(=O)N3CCOCC3)c2)cc1`, the cell count in test [1] is 383. Also, the inhibition in test [1] is 3.1% (inactive); in test [3] it was -148% (inactive); in test [7], -39.6% (inactive); in test [8], -97.2% (inactive). Also, in test [2], the inhibition of aggregation is -7.6% (inactive). In addition, the nuclei count in test [2] was 101%; in test [3], 117%. The fluorescence slope in test [4] is -0.407 (inactive). Also, the NADPH fluorescence slope in test [5] was -6.4e-05 (inactive). Besides, the slope in test [6] is 0.00492 (inactive).
On to `COc1cc(S(=O)(=O)N2CCOCC2)ccc1NC(=O)COC(=O)C12CC3CC(CC(C3)C1)C2`, for which the cell count in test [1] stood at 533. Besides, the inhibition in test [1] is -24.9% (inactive); in test [3], 27.1% (inactive); in test [7], 8.59% (inactive); in test [8] it was 19.8% (inactive). Further, the inhibition of aggregation in test [2] was -8.6% (inactive). Besides, the nuclei count in test [2] came out at 108%; in test [3], 89.4%. The fluorescence slope in test [4] is -0.258 (inactive). Further, the NADPH fluorescence slope in test [5] is 2.4e-06 (inactive). For the same compound, the slope in test [6] was 0.00665 (inactive).
Take `O=C(COC(=O)c1cncc(Br)c1)NCCC1=CCCCC1`: in test [1], the cell count amounted to 555. Also, the inhibition in test [1] was -7.6% (inactive); in test [3], -26.8% (inactive); in test [7], 1.87% (inactive); in test [8], 25.9% (inactive). Further, in test [2], the inhibition of aggregation was 6% (inactive). The figures for the nuclei count in test [2] and in test [3] were 107% and 116%, respectively. In addition, the fluorescence slope in test [4] was -0.338 (inactive). Besides, the NADPH fluorescence slope in test [5] is -3.9e-05 (inactive). Moreover, in test [6], the slope is 0.00679 (inactive).
As to `CCCCOc1ccccc1C1C(C(N)=O)=C(C)Nc2nnnn21` (centres undefined), in test [1], the cell count came to 279. Moreover, the inhibition in test [1] is -4.7% (inactive); in test [3] it was -56% (inactive); in test [7], 17.4% (inactive); in test [8], 27.7% (inactive). For the same compound, the inhibition of aggregation in test [2] was 0.7% (inactive). Besides, the figures for the nuclei count in test [2] and in test [3] were 88.7% and 97.9%, respectively. Moreover, the fluorescence slope in test [4] was -0.459 (inactive). Further, in test [5], the NADPH fluorescence slope was 2.7e-05 (inactive). For the same compound, in test [6], the slope was 0.0066 (inactive).
As to `COC(=O)Nc1nnc(CCc2ccccc2)s1`, in test [1], the cell count turned out to be 547. For the same compound, the inhibition in test [1] was 3.2% (inactive); in test [3], -51.8% (inactive); in test [7], 12.3% (inactive); in test [8] it was 2.62% (inactive). Further, the inhibition of aggregation in test [2] was 2.7% (inactive). The nuclei count in test [2] turned out to be 107%; in test [3], 113%. Further, the fluorescence slope in test [4] is -0.509 (inactive). Further, the NADPH fluorescence slope in test [5] is -4.7e-05 (inactive). The slope in test [6] was 0.00467 (inactive).
